The text below walks through data of PubChem BioAssay (NCI).

“And” between values parts separate entries of the source, which are not always exact repeats. Equal entries are not always repeated. About 79,000 compounds went through this panel and 15% of them were active in at least one assay; those are over-represented in the sample as a whole. The source made the active and inactive calls. No stated cut-off is given here; in the data, active means growth inhibition above about 70%; inactive means the rest.

The nature of experiment [1]: NCI Yeast Anticancer Drug Screen. Data for the rad50 strain (AID 155).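 Further: 0% = growth of vehicle-only cultures of the same strain.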 Conditions: S. cerevisiae rad50 strain growth inhibition; at 50.0 µM; stronger effect = higher value. The gist of the method: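 Growth of the mutant yeast was measured after compound exposure and referenced to vehicle-treated cultures.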
Experiment [2] is described as follows: NCI Yeast Anticancer Drug Screen. Data for the mec2-1 strain (AID 157). Conditions: S. cerevisiae mec2-1 strain, at 50.0 µM, stronger effect = higher value. The gist of the method: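 Cells of the genetically defined mec2-1 yeast strain are incubated with test compound. Inhibition of growth is calculated against vehicle-treated controls.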
A short description of experiment [3]: NCI Yeast Anticancer Drug Screen. Data for the sgs1 mgt1 strain (AID 161).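 Further: 0% = growth of cultures given vehicle only.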 Conditions: S. cerevisiae sgs1 mgt1 strain, at 50.0 µM, stronger effect = higher value. The gist of the method:
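Inhibition of yeast growth, normalised to vehicle-treated controls, is reported for a strain bearing genetic alterations in DNA damage repair.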

A short description of experiment [4]: NCI Yeast Anticancer Drug Screen. Data for the cln2 rad14 strain (AID 165).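 Further: 0% = growth equal to vehicle treated cultures.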 The note with it: S. cerevisiae cln2 rad14 strain, at 50.0 µM, stronger effect = higher value. The method, boiled down: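 The screen exposed genetically defined yeast (cln2 rad14) to test compounds and scored growth inhibition relative to vehicle-treated controls.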
Experiment [5] is described as follows: NCI Yeast Anticancer Drug Screen. Data for the bub3 strain (AID 167). The note with it: S. cerevisiae bub3 mutant strain, at 50.0 µM, stronger effect = higher value. The method, boiled down: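 Whole-cell yeast assay. The mutant strain was incubated with compounds, and growth inhibition was determined by comparison with vehicle-treated cells.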
Experiment [6] in a line: NCI Yeast Anticancer Drug Screen. Data for the mlh1 rad18 strain (AID 175). Conditions: S. cerevisiae mlh1 rad18 strain growth inhibition; at 50.0 µM; stronger effect = higher value. The method, boiled down:
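Compound-treated yeast growth, normalised to vehicle controls. Strain bears defined DNA repair mutations.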

In the case of `CC1=C[C@H]2[C@@]3(O)[C@H](C)C[C@]4(OC(=O)C(C)C)[C@H]([C@@H]3C=C(CO)C[C@]2(O)C1=O)C4(C)C`, the growth inhibition is 20.1% (inactive) in experiment [1]; 14.3% (inactive) in experiment [2]; 4.8% (inactive) in experiment [3]; 3.9% (inactive) in experiment [4]; 20.8% (inactive) in experiment [5]; 10.8% (inactive) in experiment [6].

On to `C[CH2][Sn]1([CH2]C)[O]OC(c2ccccc2)[O]1` (stereo unspecified), for which the growth inhibition in experiment [1] was 6.25% (inactive); in experiment [2] it was 2.75% (inactive); in experiment [3], 18.7% (inactive); in experiment [5], 14.1% (inactive); in experiment [6], 20.3% (inactive).

For `C/C=C/C(C)C1(CC)C(=O)NC(=S)NC1=O` (stereo unspecified), the growth inhibition in experiment [1] is 8.8% (inactive); in experiment [2] it was 9.65% (inactive); in experiment [3], 9% (inactive); in experiment [5], -11.3% (inactive); in experiment [6], -13.1% (inactive).

Regarding `O=C(COc1ccc(Cl)c(Cl)c1)Nc1ccc[n+](Cc2ccc(S(=O)(=O)F)cc2Cl)c1`, the growth inhibition in experiment [1] is 52.5% (inactive); in experiment [2] it was 27.9% (inactive); in experiment [3], 17.6% (inactive); in experiment [5] it was 4% (inactive); in experiment [6] it was 8.5% (inactive).

Turning to `O=C(O)CN(CCN(CC(=O)O)CC(=O)O)CC(=O)O.[Ni+2]`, the growth inhibition is -29.2% (inactive) in experiment [1]; -23% (inactive) in experiment [2]; -15% (inactive) in experiment [4]; 0.4% (inactive) in experiment [5]; -19.9% (inactive) in experiment [6].

On to `CN(C)CCc1ccc(Cl)cc1Cl`, for which the growth inhibition in experiment [1] was 11.1% (inactive); in experiment [2] it was 14.3% (inactive); in experiment [3] it was -2.5% (inactive); in experiment [5], 3.75% (inactive); in experiment [6] it was 22.4% (inactive).

Regarding `CC(C)CC(=O)[O-].N.N.N.N.N.[Co+3].[O-][Cl+3]([O-])([O-])[O-]`, the growth inhibition in experiment [1] is -4.85% (inactive); in experiment [2], 23.4% (inactive); in experiment [3], -19.6% (inactive); in experiment [5], -10.1% (inactive); in experiment [6] it was -19.1% (inactive).

`O=C(O)c1cc[c]([Hg][S]c2ncnc3nc[nH]c23)cc1`: the growth inhibition is 99% (active) in experiment [1]; 98.3% (active) in experiment [2]; 98.2% (active) in experiment [4]; 97.5% (active) in experiment [5]; 98.9% (active) in experiment [6].

On to `C1CC[N-]CC1.CC(=N\O)/C(C)=N/O.CC(=N\O)/C(C)=N/O.C[CH-]C(C)O.[Co+2]`, for which the growth inhibition in experiment [1] is -2% (inactive); in experiment [2], -7.15% (inactive); in experiment [3] it was 36.3% (inactive); in experiment [4], 8.2% (inactive); in experiment [5], -13.1% (inactive); in experiment [6] it was 39.9% (inactive).

`O=C(Cl)C1CCC1`: the growth inhibition in experiment [1] is 11% (inactive); in experiment [2], -5.35% (inactive); in experiment [4], -4.65% (inactive); in experiment [5] it was -7% (inactive); in experiment [6], 16.1% (inactive).

Consider `S=C=NCc1ccccc1`, for which the growth inhibition in experiment [1] is -1.55% (inactive); in experiment [2], 2.65% (inactive); in experiment [4] it was -12.9% (inactive); in experiment [5] it was 0.85% (inactive); in experiment [6], 1.9% (inactive).

In the case of `Cn1c(=O)n(C)c(=O)n(C)c1=O`, the growth inhibition in experiment [1] was 3.8% (inactive); in experiment [2] it was 6.65% (inactive); in experiment [3] it was -5.2% (inactive); in experiment [4], -1.55% (inactive); in experiment [5], 14.6% (inactive); in experiment [6] it was -12.6% (inactive).

With `O=C1CC2OCC=C3CN4CCC56c7ccccc7N1C5C2C3CC46` (stereo unspecified) (tested in a mixture with another compound), the growth inhibition in experiment [1] was 25% (inactive) and 2.65% (inactive) and 6.9% (inactive); in experiment [2] it was -7.15% (inactive) and 22.6% (inactive) and -14.6% (inactive); in experiment [3], -15.7% (inactive) and -7.3% (inactive) and -9.45% (inactive); in experiment [5] it was 3.35% (inactive) and 5.1% (inactive) and -9.9% (inactive); in experiment [6], 5.7% (inactive) and 9.45% (inactive) and 10.1% (inactive).

In the case of `CCCCC1(CCS)C(=O)NC(=O)NC1=O`, the growth inhibition is -5.55% (inactive) in experiment [1]; -11.8% (inactive) in experiment [2]; -4.75% (inactive) in experiment [3]; -4.05% (inactive) in experiment [5]; -17.1% (inactive) in experiment [6].

As for `O=P(O)(Oc1ccccc1)Oc1ccccc1`, the growth inhibition in experiment [1] is 33.7% (inactive); in experiment [2], 16.4% (inactive); in experiment [3], 14.8% (inactive); in experiment [4] it was 18.2% (inactive); in experiment [5], 0.55% (inactive); in experiment [6] it was 20.9% (inactive).

As to `CCOP(=O)(OCC)/C(=C/c1cccs1)CC(C)=O`, the growth inhibition in experiment [1] was 7.8% (inactive); in experiment [2], -57.6% (inactive); in experiment [4], 14.6% (inactive); in experiment [5] it was -25.9% (inactive); in experiment [6], -76% (inactive).

`CNC(C)Cc1ccccc1OC` (stereo unspecified) (tested in a mixture with another compound): the growth inhibition in experiment [1] is -14.8% (inactive); in experiment [2], 1.9% (inactive); in experiment [3], 4.15% (inactive); in experiment [4] it was -35.9% (inactive); in experiment [5], 9.55% (inactive); in experiment [6] it was -7.7% (inactive).

On to `CC(=O)OC1CC(OC2C(O)CC(OC3C(O)CC(OC4CCC5(C)C(CCC6C5CC(O)C5(C)C(C7=CC(=O)OC7)CCC65O)C4)OC3C)OC2C)OC(C)C1OC1OC(CO)C(O)C(O)C1O` (stereo unspecified), for which the growth inhibition in experiment [1] was 6.05% (inactive); in experiment [2], -15.4% (inactive); in experiment [3], -25.1% (inactive); in experiment [5], 5.7% (inactive); in experiment [6], 10.6% (inactive).

For the compound `O=C=Nc1cccc(S(=O)(=O)F)c1`, the growth inhibition in experiment [1] was 56.8% (inactive); in experiment [2], 4.15% (inactive); in experiment [3], 26% (inactive); in experiment [4], 28.4% (inactive); in experiment [5], 33.9% (inactive); in experiment [6] it was 11.9% (inactive).
